# Hit rate of the full screen: of about 69,000 compounds, about 8,600 (12%) showed an effect of 50% or more. What follows is part of a selection rich in strong results, with near analogues and random picks from the rest.
# Tested on: Plasmodium berghei
# Assay: Screen against P. berghei liver stage (PbLuc), transformed with Luciferase, at 10uM
# Type: functional, HepG2
# Settings: tested at 10 uM
row,SMILES,INHIBITION [%]
1,CCOCC(=O)Nc1nccn1Cc1ccccc1Cl,22.8
2,Cc1nc(CC(=O)NCc2csc(N3CCCC3)n2)cs1,70.3
3,Cc1n[nH]c(SCC(=O)NC(c2ccncc2)C(C)C)n1 (centres undefined),50.1
4,O=C(CC1NC(N2CCc3ccccc3C2)=NC1=O)Nc1ccccc1 (centres undefined),19.3
5,Cc1cc(C(F)(F)F)nn1C(C)C(=O)NN1CCOCC1 (centres undefined),-4.12
6,CC(Cn1ccnc1)NC(=O)NCCN1CCCCCC1=O (centres undefined),5.29
7,c1cc(CNc2nnc(Cc3ccsc3)o2)cs1,-86.6
8,CSCC(=O)NC1CC(=O)N(CCc2ccccc2)C1 (centres undefined),-17.6
9,O=C(NCc1nc(NC2CCCC2)c2cc(Cl)ccc2n1)c1ccoc1,89
10,CSCC[C@H](NC(=O)Cn1ccc2ccc(Cl)cc21)C(=O)O,-30.8
11,c1ccc(-c2nnn3c2COC(CNCc2ccccn2)C3)cc1 (centres undefined),51.2
12,O=C(NC1CC1)N1CC[C@@H](O)[C@@H]1Cc1ccccc1,-23.3
13,COC(=O)c1cccn1C1CCN(Cc2cnc3ccccn23)CC1,66.8
14,COc1cccc(-c2n[nH]cc2-c2nc(CN3CCCC3)no2)c1,34
15,Cc1cc(C2CCCN(C(=O)c3ccc(OCC4CC4)nc3)C2)n[nH]1 (centres undefined),20.4
16,O=C(NCC1CC1)[C@H]1CC[C@@H]2[C@@H](CCN2Cc2nccs2)O1,46.1
17,CCOCC(O)CN1CCN(C(=O)c2ccc(C)nc2)CC1 (centres undefined),24.2
18,COc1ncccc1CN1CCC2(CC1)CN(c1ccccn1)CCO2,41.8
19,CC(C)NC(=O)c1nnn(-c2cccc(F)c2)c1C1CC1,-18.9
20,CCN1CCN(C(=O)C(C)n2cc(Br)cn2)CC1 (centres undefined),21.7
21,COCCN1CCC2(CCN(c3ncccn3)CC2)C1=O,34.6
22,Cc1cc(CN2CCN(c3ccc4nncn4n3)CC2)no1,26.5

row,SMILES,INHIBITION [%]
1,COCCOc1ncccc1NCc1nc2ccccc2n1C,-16
2,N#CCCN(C(=O)CN1CCCC1Cc1ccccc1)c1ccccc1 (centres undefined),38.5
3,CS(=O)(=O)CCN1CCCC1c1noc(C2CC2)n1 (centres undefined),-38.2
4,COc1ccc(NC(C)C(=O)N2CCCC2)cn1 (centres undefined),78.2
5,Cc1cc(C)n(CC(=O)N2CCC(c3nc(C(C)C)no3)CC2)n1,-6.42
6,c1ncn(CC2CN(Cc3ccc4c(c3)OCCO4)CCO2)n1 (centres undefined),17.4
7,CC(C)CNC(=O)c1[nH]nc(C2CC2)c1Br,-7.46
8,CCCN1CCCn2c(nc(CNC(=O)c3nccn3C)cc2=O)C1,66.8
9,Cc1noc([C@@]23CCO[C@@H]2CCN(C(=O)c2ccsc2)C3)n1,-15.3
10,CC(C)c1cc(COCCC(=O)O)no1,44.1
11,Cc1cccc(-n2ncc3c2CCCC3NCc2cccc(O)c2)c1C (centres undefined),31.9
12,Cc1cc(C(=O)N[C@H](C)c2onc(-c3cccnc3)c2C(=O)O)c(C)o1,-30.7
13,Cc1ccccc1C(=O)NC(C)c1cnn(C)c1 (centres undefined),40.8
14,O=C(NC1CC1)c1ccc2ccc(N3CCN(CC4CC4)CC3)n2c1,34.9
15,CCN(Cc1ccco1)C(=O)c1cc(OC)c2c(c1)OCCO2,10.3
16,CN(Cc1ccc2c(c1)OCO2)C(=O)C1CC(c2cccc(F)c2)=NO1 (centres undefined),-14.3
17,Cc1nc(CN(C)C2CCN(CCCOc3ccc(F)cc3)C2)no1 (centres undefined),-0.219
18,O=C(c1ccc2[nH]cnc2c1)N1CCC(Oc2cccnc2)CC1,47.2
19,CCC(=O)N1CCCCC1c1nc(O)c2c(n1)CN(C(=O)C1CC1)CC2 (centres undefined),34.65
20,CCN1CC(C(=O)N2CCN(c3cnn(C)c(=O)c3)CC2)CCC1=O (centres undefined),-22
21,CCCN1CCc2[nH]nc(C(=O)N3CCNC(=O)C3)c2C1,-9.42
22,O=C(NCc1cccnc1)c1nc2c(s1)CCCN2C(=O)C1CC1,27.6

row,SMILES,INHIBITION [%]
1,Cc1occc1C(=O)N1CCC2(CC1)C(c1cnn(C)c1)CC(=O)N2C (centres undefined),31.3
2,O=C(NCc1cccnc1)NCC(O)c1ccccc1C(F)(F)F (centres undefined),16.8
3,CCn1nc(CC(C)C)cc1C(=O)N1C[C@H](O)[C@@H](N2CCCCC2)C1,29.7
4,Cc1cc(C)c(CNC(=O)NCC(O)c2ccccc2)c(=O)[nH]1 (centres undefined),15.5
5,O=C1NCC(C(=O)NCc2ccccc2CN2CCOCC2)N1 (centres undefined),15.2
6,Cc1cc(N2CCN(c3nc4ccccc4cc3CO)CC2)nc(C)n1,48.8
7,CC(C)CN1CC[C@@H]2[C@@H]1CCN2S(=O)(=O)c1cccs1,1.34
8,CNC(=O)c1cc(S(=O)(=O)C(C)C)cs1,24.1
9,N#Cc1ccc(C(=O)N2CCn3c(Cn4cccn4)cnc3C2)cc1,7.11
10,Cc1ccc(N2CCc3sc(C(=O)N4CCOCC4)cc32)nn1,-34
11,c1ccc(C2CCN(c3ncnc4c3CCNC4)CC2)cc1,83
12,CCn1ccnc1CN1CCN(CC(O)CN2CCOCC2)CC1 (centres undefined),12.415
13,COc1ccc(CC(=O)N2CCN(C)c3ncccc3C2)cc1,8.44
14,CNc1cc(C(=O)N2CCC3(CC2)Nc2ccccc2NC3=O)ccn1,57.6
15,CC(=O)N1CCC(c2nnc3ccc(C(=O)NCCN(C)C)cn23)C1 (centres undefined),59.3
16,O=C(NCC1CC1)c1cc2c(s1)CCN2C(=O)c1ccc(F)cc1,4.57
17,O=C(N[C@@H]1CN(Cc2c[nH]nc2-c2ccccc2)C[C@H]1O)c1cc[nH]n1,-3.182
18,CCn1cc(C(=O)NCc2csc(C3CC3)n2)c(C)n1,67
19,COc1ccc(C2SCC(=O)N2c2ncc(C)s2)cc1 (centres undefined),24.7
20,CN(Cc1nc(Cc2cccc(C(F)(F)F)c2)no1)C1CCOCC1,22.1
21,Cc1cc2n(n1)CC(CNCc1cnn(C)c1)CN2 (centres undefined),33.7
22,COCC1Cn2nnc(-c3cnn(C)c3)c2CN1Cc1ccc(C)s1 (centres undefined),11.8

row,SMILES,INHIBITION [%]
1,Cc1nn(CC(=O)Nc2ccon2)cc1Br,20.1
2,COc1ccc(C(=O)N(C)Cc2nnc3ccccn23)c(OC)c1OC,-8.11
3,O=C(NCC1(O)CCc2ccccc2C1)c1cccs1 (centres undefined),36.3
4,CCn1c(CN2CCCC(O)(c3ccc(F)cc3)CC2)cnc1SC (centres undefined),51.1
5,O=C(NCc1ccc(Cl)s1)c1ccc(N2CCOC2=O)cc1,72.2
6,O=C1[C@H]2CN(Cc3ccco3)C[C@H]2CN1c1ccsc1,31.1
7,Clc1cccc(C[C@@H]2NCCC[C@@H]2Nc2ccccc2)c1,86.1
8,O=C1CC(c2cccnc2)c2c(c(C(=O)O)cn2-c2ccc(Cl)cc2)N1 (centres undefined),20
9,O=S(=O)(c1cccs1)N1CC[C@@H](O)[C@@H]1Cc1ccncc1,71.9
10,CCS(=O)(=O)N1CCCn2nnc(Cn3cccc3)c2C1,36.5
11,CC(NC(=O)NC1CC1)c1nc(-c2ccccc2)cs1 (centres undefined),11.5
12,NC(=O)c1cnc(-c2ccccc2)nc1CCNC(=O)CN1CCCC1,12.8
13,Cc1cc(C(=O)N2C[C@@H](C(=O)O)[C@H](C(C)C)C2)cs1,46.1
14,COc1ccc(-n2cc3[nH]c(=O)n(Cc4cccc(F)c4)n3c2=O)cc1,-67
15,Cc1cc(C(=O)NCC(c2ccsc2)N(C)C)no1 (centres undefined),24
16,Cc1nc2n(n1)CC(Nc1ncnc3c1CCC3)CC2 (centres undefined),41.5
17,Cc1csc(N2CCN(C(=O)Cc3ccc(C)s3)CC2)n1,-23.8
18,Cc1cccc(CN2CCCC3(Cc4ccccc4CNC3=O)C2)n1 (centres undefined),9.32
19,CN(C)c1ccc(C(=O)Nc2cn[nH]c2)cc1,4.885
20,O=C(COCC1CCCO1)N1CCCN(Cc2ccccc2F)CC1 (centres undefined),53
21,CN(C)C(=O)CN1CCCCC1c1nc(N)ncc1-c1cccc(F)c1 (centres undefined),39.8
22,CNC(=O)CCc1cc(C2CCN(c3cnccn3)CC2)nc(C)n1,15.85

row,SMILES,INHIBITION [%]
1,N#Cc1ccccc1C(=O)N1C[C@@H]2CC[C@H]1CN(Cc1ccccc1)C2,27.6
2,CCN1c2ccc(-c3cncn3CC(=O)NC(C)(C)C)cc2CC1C (centres undefined),59.3
3,CN1CCN(C(=O)c2cc(-c3cnc(N4CCCC4)nc3)cn2C)CC1,-2.17
4,Cc1cccc2ncn(C(C)Cn3cccn3)c(=O)c12 (centres undefined),31.7
5,NC(=O)C(NC(=O)c1cc(Br)c[nH]1)c1ccccc1 (centres undefined),34.4
6,CCN(C)c1ncnc2c1CCN(Cc1nccs1)CC2,-37.8
7,COc1nn(C)c2c1CCCN(C(=O)c1cccc(C)n1)C2,31.2
8,COCCN1C[C@H]2CC[C@@]3(N=C(C)N(CC4CC4)C3=O)[C@H]2C1,-26.5
9,Cc1[nH]c2c(F)cccc2c1CC(=O)NCCCc1csc(N)n1,1.24
10,CCOCC1CN(C(=O)c2ccncn2)Cc2cnn(CC)c21 (centres undefined),35.7
11,CN(Cc1nc(Cc2cccc(C(F)(F)F)c2)no1)C1CCCCC1,43.9
12,O=C1CC2(CCN(CCCO)CC2)CN1Cc1ccc(F)c(F)c1,36.8
13,CC(C)Cc1nc(OCC#N)c(C#N)c2c1CCC2,44.9
14,COCC(O)CNc1ccc(C#N)cc1C(F)(F)F (centres undefined),77.7
15,Cn1ncc2c(N3CC[C@H](O)C3)nc(-c3ccncc3)nc21,19.8
16,CC(C)NC(=O)c1cnc(Sc2nccn2C)c(Cl)c1,62.8
17,CCN1CCNC(=O)C12CCN(C(=O)c1ccccn1)CC2,-5.25
18,CN1CCC(c2nc3ccc(-c4cccc(F)c4)cn3n2)CC1,33.5
19,CN1CCC(Cc2cc(Nc3ncccn3)ncn2)CC1,62.6
20,CC(C)Cc1cc(C(=O)N2CC(OCc3ccccc3F)C2)n(C)n1,43.2
21,Cc1ccccc1NC(=O)c1cncc(C2CCNCC2)n1,-20.6
